Holding throughout (assay): NCI-60 one-dose screen, 48 h (100 = growth as untreated, 0 = no growth, -100 = all killed)
Holding throughout (conditions): 10 µM unless noted

Experiment [1] has as its system HCT-15 colon.
In experiment [2] the test system is HT29 colon.
Experiment [3] concerns SNB-75 CNS.
Experiment [4] has as its system SNB-19 CNS.
Experiment [5] concerns U251 CNS.
Experiment [6] has as its system PC-3 prostate.
Experiment [7] deals with SK-MEL-5 melanoma.
In experiment [8] the test system is UACC-62 melanoma.
For experiment [9], the system named is LOX IMVI melanoma.
The test system of experiment [10] is SK-MEL-28 melanoma.
Experiment [11] has as its system SK-MEL-2 melanoma.
The subject of experiment [12] is EKVX NSCLC.
Experiment [13] relates to SN12C renal.
Experiment [14] concerns UO-31 renal.
Experiment [15] has as its system TK-10 renal.
For experiment [16], the system named is ACHN renal.
The test system of experiment [17] is CAKI-1 renal.
Experiment [18] deals with MOLT-4 leukemia.
Experiment [19] has as its system A498 renal.
The test system of experiment [20] is CCRF-CEM leukemia.

Structures are written as SMILES. This is part of a sample that, as a whole, favours compounds with a hit. Of some 83,000 tested, about 20% had one in any assay.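 For each line, cells grew in 96-well plates with the test compound present at a single concentration for 48 hours.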 A number with no mark means an inactive call. Activity calls are given as the source filed them. How the source made its calls: active means growth percent below 10; inactive means the rest.

Experimental findings from PubChem BioAssay (NCI) are described below.

Take `C[C@H]1[C@H](C)CC[C@]2(CO)CC[C@]3(C)C(=CC[C@@H]4[C@@]5(C)Cc6c([nH]c7ccccc67)C(C)(C)[C@@H]5CC[C@]43C)[C@H]12`: the growth in experiment [1] was 100%; in [2] it was 68.1%; in experiment [3], 87.6%; in experiment [4], 80.8%; in experiment [5] it was 72.4%; in experiment [6] it was 68.5%. For the same compound, the growth in experiment [7] was 97.5%; in experiment [8], 81.4%; in [9], 79.1%; in [10] it was 79.6%; in experiment [11] it was 85.2%; in experiment [12], 75.5%. Moreover, the growth in experiment [13] is 55.6%; in experiment [14], 74.3%; in [15], 86.3%; in [16], 60.8%; in experiment [17], 73.2%; in experiment [18] it was 67%.
Take `CC1NC(=S)NC(=O)/C1=C/c1cc(=O)oc2c1ccc1ccccc12` (centres undefined): the growth was 103% in [1]; 87.7% in experiment [2]; 73.3% in experiment [3]; 103% in [4]; 94.9% in experiment [5]; 72.8% in [6]. Besides, the growth in [7] was 97.1%; in experiment [8] it was 99.1%; in experiment [9], 89.2%; in experiment [10] it was 115%; in experiment [11] it was 91%; in experiment [12], 88.7%. Also, the growth is 95.6% in experiment [13]; 73.6% in experiment [14]; 123% in [15]; 95.6% in experiment [16]; 101% in [19]; 81% in [20]. Further, in experiment [18], the growth was 88.6%.
Turning to `CCOC(=O)c1c(C)nc2c(c1N)C(=O)C(=O)N2Cc1ccc(C(F)(F)F)cc1`, the growth in [1] is 24.1%; in experiment [2] it was 65.1%; in [3], 62.2%; in experiment [4], 59.3%; in [5], 41%; in [6], 43.7%. The growth in [7] was 66.7%; in experiment [8], 42.8%; in [9] it was 54.1%; in experiment [10] it was 74.8%; in [11], 77%; in [12], 79.5%. The growth is 74.1% in [13]; 54.1% in experiment [14]; 107% in experiment [15]; 69.7% in [16]; 72.6% in experiment [19]; 39.4% in experiment [20]. Also, the growth in experiment [18] was 60.1%.
On to `Cc1nccc2c3ccc(OCc4cn(-c5ccc(Cl)cc5)nn4)cc3n(CCCc3ccccc3)c12`, for which the growth was 45.7% in experiment [1]; 11.1% in experiment [2]; -45.1% (active) in [3]; 63% in experiment [4]; 25.3% in experiment [5]; 16.3% in experiment [6]. For the same compound, the growth in experiment [7] was 68.3%; in experiment [8], -62% (active); in experiment [9], 0.291% (active); in [10] it was -34.3% (active); in experiment [11] it was 90.8%; in experiment [12], 66.3%. The growth in [13] was 6.96% (active); in experiment [14], -87.1% (active); in experiment [15], -16.1% (active); in [16], -20.4% (active); in experiment [19], 87.5%; in [20], 2.43% (active). Also, the growth in experiment [18] was 18.2%.
In the case of `O=C(Nc1cccc(C2=NCCN2)c1)c1ccc(OCCCOc2ccc(C(=O)Nc3cccc(C4=NCCN4)c3)cc2)cc1`, the growth in experiment [1] was 90.7%; in experiment [2] it was 12.9%; in [3], -1.39% (active); in experiment [4], 14.9%; in experiment [5], 24.8%; in experiment [6], 29.8%. The growth is 2.98% (active) in experiment [7]; -10.5% (active) in experiment [8]; -33.4% (active) in experiment [9]; -67.4% (active) in [10]; -47.3% (active) in [11]; 69.4% in [12]. In addition, the growth in experiment [13] is 23.6%; in experiment [14], 85.7%; in [15], 81.5%; in [16], 75.3%; in experiment [17], 65.1%; in [18], 25.4%.
On to `COc1ccc(-n2cc(-c3cc(OC)c(OC)c(OC)c3)n(C(C)=O)c2=O)cc1`, for which the growth in experiment [1] was 94.9%; in experiment [2], 108%; in experiment [3], 69.5%; in [4], 86.1%; in experiment [5] it was 88.2%; in experiment [6] it was 94%. The growth is 6.54% (active) in experiment [7]; 84.1% in experiment [8]; 94% in experiment [9]; 115% in experiment [10]; 93.2% in experiment [11]; 88% in experiment [12]. For the same compound, the growth is 93.4% in experiment [13]; 77.2% in experiment [14]; 105% in experiment [15]; 97.7% in experiment [16]; 53.7% in experiment [17]; 103% in experiment [18].
For the compound `COc1ccc(CNCCN2C(=O)c3ccc4c5c(ccc(c35)C2=O)C(=O)N(CCNCc2ccc(OC)cc2)C4=O)cc1`, the growth is -68.1% (active) in experiment [1]; -55.3% (active) in experiment [2]; -95.7% (active) in experiment [3]; -90.9% (active) in [4]; -91.8% (active) in experiment [5]; -76% (active) in experiment [6]. The growth in [7] was -99.6% (active); in experiment [8], -84.4% (active); in experiment [9] it was -74.7% (active); in experiment [10], -96.2% (active); in [11], -74.2% (active); in experiment [12], -69.3% (active). In addition, the growth in experiment [13] was -87.9% (active); in experiment [14] it was -76.6% (active); in [15], -61.7% (active); in experiment [16], -74.3% (active); in experiment [17] it was -53.8% (active); in experiment [20], -16.3% (active). In addition, in experiment [18], the growth was -36.1% (active).
`COc1ccccc1OCC(=O)N1CCCCCC1`: the growth in experiment [1] is 103%; in [2], 95.2%; in experiment [3], 91.4%; in experiment [4] it was 96.2%; in experiment [5], 95.3%; in [6], 89.8%. The growth in [7] was 100%; in [8], 99.4%; in experiment [9] it was 93.6%; in experiment [10] it was 101%; in experiment [11], 114%; in [12], 89.6%. Besides, the growth is 103% in experiment [13]; 92% in experiment [14]; 96.1% in experiment [15]; 105% in experiment [16]; 84.1% in experiment [17]; 101% in [20]. Besides, the growth in [18] is 86.9%.
